The campaign covered roughly 290,000 compounds. About 11,000 (3.8%) were called active. The sample as a whole holds a higher share of actives than the screen did. A number with no mark means an inactive call.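 The calls were made as follows: active = mean replicate inhibition above about 79%, with every replicate also reaching it (limit read from the data); inconclusive = only one of the two criteria met; inactive = mean below limit and not every replicate reaching it.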
Biological target: FAD-linked sulfhydryl oxidase ALR (Homo sapiens) (UniProt P55789)
Assay: inhibitors of human ALR sulfhydryl oxidase, primary screen, biochemical, H2O2 detection, HRP-luminol luminescence, single point (AID 485317)
Details: purified ALR, DTT oxidation, hits give high values, concentration not given here

Chain of FAD-linked sulfhydryl oxidase ALR (Homo sapiens) (P55789 whole entry, looked up): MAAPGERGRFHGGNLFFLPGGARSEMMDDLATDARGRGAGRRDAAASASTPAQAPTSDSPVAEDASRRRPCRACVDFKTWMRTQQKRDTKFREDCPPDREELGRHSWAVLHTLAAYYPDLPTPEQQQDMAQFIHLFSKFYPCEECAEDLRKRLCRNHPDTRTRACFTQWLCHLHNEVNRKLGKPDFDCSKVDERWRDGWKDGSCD

SMILES	inhibition
COc1ccccc1N(C)S(=O)(=O)c1ccc(Cl)c(C(=O)Nc2ccncc2)c1	-13.7%
Cc1ccc(CNC(=O)c2c(-c3ccccc3)noc2C)cc1	-6.06%
CSc1ccc(NC(=O)/C=C/C(=O)O)cc1	0.113%
COC(=O)Cc1ccc(OC(=O)C2CCN(S(=O)(=O)c3ccc(OC)c(OC)c3)CC2)cc1	-4.72%
S=C(NCCc1ccccc1)N1CCCCC1	-4.5%
COCCNC(=S)N/N=C/c1c(C)[nH]c2ccccc12	98% (active)
COc1ccc2sc(-c3ccc(S(C)(=O)=O)cc3)c(C#Cc3cncn3C)c2c1	1.35%
CCCNC(=O)c1onc(CSc2ccc(F)cc2)c1C(=O)NC(C)C	3.87%
CCOC(=O)c1c(NC(=O)CCC(=O)NCc2ccco2)sc2c1CCCC2	3.61%
CCOc1ccccc1N=C1NC(=O)CS1	-4.82%
CCc1nnc(NS(=O)(=O)c2ccc(NC(=S)NC(=O)c3cccs3)cc2)s1	63.2%
CCOC(=O)Cc1csc(SCc2cc(=O)oc3cc(O)ccc23)n1	97.7% (active)
CCC(=O)NNc1cc(=O)c2c(=O)n(C)c(=O)n(C)c2[nH]1	-4.74%
CN1C(=O)c2cccc3c(N)ccc(c23)C1=O	-15.1%
O=C(Nc1cccc2c1CCCC2)c1ccc(F)cc1	-21.6%
O=C(CCNC(=O)c1ccc(Br)cc1)Nc1cccc(S(=O)(=O)N2CCCCC2)c1	-14.1%
COc1cccc(NC(=O)C(Sc2nc3ccccc3c(=O)n2CC(C)C)c2ccccc2)c1 (centres undefined)	-3.45%
Cc1ccc(-c2nc(CS(=O)(=O)CC(=O)NCc3ccc4c(c3)OCO4)c(C)o2)cc1	-0.75%
Cc1cc(O)ccc1-c1cnc2ccccc2n1	58%
O=C(N[C@@H](Cc1ccccc1)C(=O)OCc1ccccc1)c1nc[nH]c1C(=O)NC1CCNCC1	63.1%
COc1cccc2sc(Nc3nc(C)c(C(C)=O)s3)nc12	32.7%
O=C(Nc1ccc(F)cc1)N1CCCC(c2nc3c(nnn3Cc3ccccc3Cl)c(=O)[nH]2)C1 (centres undefined)	-24.5%
CCN(CC)c1ccc2c(Nc3ccccc3)c(C=O)c(=O)oc2c1	1.6%

SMILES	inhibition
O=C(CSc1ccccc1)Nc1cccc(S(=O)(=O)N2CCOCC2)c1	-1.29%
Brc1cnc2ccccc2c1N1CCCCC1	-0.469%
COCCN(C(=O)CC1CCCCC1)c1c(N)n(CC(C)C)c(=O)[nH]c1=O	-3.39%
CC(C)CCNc1nc(N2CCCC2)c2c(c1C#N)CCN(C)C2	89.2% (active)
Cc1ccc(-c2csc(NC(=O)c3cnccn3)n2)cc1C	-0.38%
CCCc1nc2c(c(=O)c3ccccc3n2C)c(=O)n1-c1cc(C)cc(C)c1	9.11%
CN(C)S(=O)(=O)c1cccc(-c2nn(-c3ccccc3)cc2/C=C2\SC(=S)N(CC(=O)O)C2=O)c1	95.8% (active)
Cc1c(OC(C)C(=O)N[C@@H](Cc2ccccc2)C(=O)O)ccc2c3c(c(=O)oc12)CCCC3 (some centres undefined)	86.8% (active)
COc1cc(C(=O)NCc2nnc(SCC(=O)c3ccc(Cl)cc3)o2)cc(OC)c1OC	-31.3%
O=S(=O)(NCCS(=O)(=O)N1CCN(c2ccccc2)CC1)c1ccc(F)cc1	-11.7%
CSCC(NS(=O)(=O)c1ccc(C)cc1)C(=O)O (centres undefined)	19.4%
CC(C)Cn1c(SCC(=O)Nc2ccc(Cl)cc2F)nc(O)cc1=O	98.5% (active)
CCOC(=O)C1Nc2ccc(C(F)(F)F)cc2C2C=CCC12 (centres undefined)	-11.3%
CC1CC(=O)Nc2ccccc2N1C(=O)COc1ccc2cc(Br)ccc2c1 (centres undefined)	12.2%
Cc1ccc(Br)c(NS(=O)(=O)c2cccc(C(=O)N3CCNC(=O)C3)c2)c1	-0.146%
C=CCOc1ccc(/C=C/C(=O)OCC(=O)NC(C)c2ccc(F)cc2)cc1 (centres undefined)	-7.12%
Oc1ccc(N=Nc2nccs2)c(O)c1	83.1% (active)
Cc1cc(OCCCCOc2ccc(C#N)cc2)ccc1[N+](=O)[O-]	3.02%
CC(C#N)OC(=O)c1cccnc1SCC(=O)Nc1ccc2c(c1)OCO2 (centres undefined)	-10.2%
CCCCNC(=O)N(O)C1N(/N=C/c2ccccc2O)C(=S)SC1(C)C (centres undefined)	-2.9%
CCOc1cccc(/C=N/NC(=S)NCCN2CCOCC2)c1O	49.2%
CSC(=S)N/N=C/c1c[nH]c2ccccc12	64.4%
CCN(c1ccccc1)S(=O)(=O)c1ccc(C(=O)Nc2ccccc2OC)cc1	2.02%

SMILES	inhibition
O=C1CSc2ccc(C(=O)NCc3ccccn3)cc2N1	-5.07%
Nc1c(NCCc2ccccc2)c2ccccc2oc1=O	98.8% (active)
CC1(C)CC[C@]2(C(=O)O)CC[C@]3(C)C(=CCC4[C@@]5(C)CC[C@H](O)C(C)(C)C5[C@H](O)C[C@]43C)[C@@H]2C1 (some centres undefined)	-9.76%
CC(C)CN(C(=O)COC(=O)c1ccc(Cl)c(N)c1)c1c(N)n(Cc2ccccc2)c(=O)[nH]c1=O	-4.01%
O=C(CNC(=O)c1ccco1)NNC(=O)c1ccc(Br)cc1	-12.3%
COCCCn1c(CCC(=O)O)ccc1-c1ccc(F)cc1	22.3%
CC(NC(=O)C(C)(C)C)C(c1cccs1)N1CCN(Cc2ccccc2)CC1 (centres undefined)	-4.94%
Cc1cc(C(=O)CCC(=O)NNC(=O)c2ccccc2O)c(C)s1	8.1%
Cc1cc(N2CCN(c3ccccc3)CC2)nc(N2CCOCC2)n1	98.9% (active)
Cc1cc(O)c(C2(O)C(=O)Nc3ccccc32)cc1C (centres undefined)	16.1%
CCCCCNC(=O)C1c2ccccc2Oc2ccccc21	-7.1%
Nc1ccc(OCC(O)C[n+]2ccc(CCS(=O)(=O)[O-])cc2)cc1 (centres undefined)	98.1% (active)
O=C(C1CCC1)N1CCN(S(=O)(=O)c2ccc([N+](=O)[O-])cc2)CC1	-24.2%
COc1ccc(N2CCN(S(=O)(=O)c3ccc4c(c3)N(C(C)=O)CCO4)CC2)cc1	89.8% (active)
CC(C)c1ccc(Nc2nnc(SCC(=O)c3nnc(-c4ccccc4)o3)s2)cc1	98.1% (active)
O=C(O)c1cccc(NC(=S)N/N=C/c2c[nH]c3ccccc23)c1	98.2% (active)
CC(C)c1ccc(NC(=O)COC(=O)c2ccc(CN3CCCC3=O)cc2)cc1	-43.2%
Cc1ccc(NC(=O)C2CC(=O)N(c3ccc4c(c3)OCCO4)C2)cc1S(=O)(=O)N1CCCCCC1 (centres undefined)	-0.304%
CC1CCCC(NC(=O)c2cccc(N3CCCC3=O)c2)C1C (centres undefined)	0.109%
COc1cc(SC)ccc1C(=O)NNC(=O)C1COc2ccccc2O1 (centres undefined)	0.292%
S=c1[nH]nc(NCCc2ccccc2)s1	95.1% (active)
Cc1ccc2nc(N3C(=O)C(O)=C(C(=O)c4ccco4)C3c3cccc(O)c3)sc2c1 (centres undefined)	71.5%
Cc1ccc(C(=O)NCC(=O)NC2CC2)cc1	0.292%

SMILES	inhibition
Nc1nc(SCC(=O)Nc2ccc(Cl)c([N+](=O)[O-])c2)n[nH]1	-3.76%
COc1ccc(C(=O)NC(=S)NC2CCCCC2)cc1	3.44%
CCN1C(=O)c2cccc3c(N)ccc1c23	99.2% (active)
CC(OC(=O)/C=C/c1ccccc1)C(=O)Nc1ccc(C(N)=O)cc1 (centres undefined)	-4.35%
COc1ccc(C(=O)CSc2n[nH]c(N)n2)cc1	-11%
Cn1cncc1C#Cc1c(-c2ccsc2)sc2ccccc12	1.87%
COc1ccccc1-c1nnc(-c2ccc(F)cc2)o1	2.91%
c1ccc2cc(CCCc3cc4ccccc4cn3)ncc2c1	2.21%
O=C(Nc1ccc(C(F)(F)F)cc1)c1cccc(-n2cnnn2)c1	-5.63%
CC1(C)CC(=O)C=C(c2ccc3ncccc3c2)C1	-1.35%
Cc1ccc(COC(=O)CN2C(=O)NC3(CCCC3)C2=O)cc1	-0.909%
O=C(OCC(=O)N1CCN(c2ccccc2)CC1)c1ccc([N+](=O)[O-])s1	-44.6%
CCc1ccc2nc(Nc3ncc(C(C)=O)c(C)n3)nc(C)c2c1	-4.9%
Cc1cc(=O)oc2cc(OCC3CC(c4ccccc4Cl)=NO3)ccc12 (centres undefined)	97.9% (active)
CC(C)(C)OC(=O)C[C@@H]1C/C=C\C[C@@H](CC(=O)N[C@H](CO)Cc2ccccc2)C(=O)NCCOC1=O	1.41%
CCC(=O)c1cc(F)ccc1OCC(=O)Nc1ccc2c(c1)OCCO2	-1.15%
Cc1nc2c(c(C)nn2-c2ccccc2)c(C)c1C	-7.19%
Cc1cc(NC(=O)CSc2ncc(C(F)(F)F)cc2Cl)no1	-1.5%
O=C(NCC(c1cccs1)N1CCOCC1)c1cc(Cl)ccc1[N+](=O)[O-] (centres undefined)	-35.8%
S=C(NCc1ccco1)NCc1ccccc1Cl	-9.19%
